In PubChem BioAssay (NCATS) one finds Potency data, which are given here for 27 compounds.

Records with an inconclusive call do not appear. A call without a number means that no potency is given here. Calls of active or inactive are those of the source. Calls come from the whole dose curve; as a rule, active = well fitted cell-killing curve with a large enough effect; inconclusive = small, poorly fitted or top-dose-only effect, or effect the other way; inactive = no such curve, though single readings can be large or run the other way.
Potency is the fitted concentration of half-maximal effect.

A short description of this assay: Quantitative High-Throughput drug screen in 47 multiple myeloma cell lines against the NCATS MIPE library collection: KMS11_JCRBsus cell viability assay (AID 1919873). Note: nearly all actives have a fitted effect of over 50% in size. Conditions: KMS11 myeloma viability, CellTiter-Glo ATP luminescence, 48 h; series mostly up to 45.8 µM. An outline of the steps: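 500 cells/well; MIPE 4.0 drugs pin-transferred; 48 h, 37C, 5% CO2. CellTiter-Glo, 5 min RT, luminescence. Controls: DMSO 100%, media 0%.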
For orientation: Cellular ATP, detected with luciferase, serves as a proxy for viable cell number.
Regarding `c1ccc(CCCN2CCN(CCOC(c3ccccc3)c3ccccc3)CC2)cc1`, the Potency was 20.9 µM (active).
On to `Cc1nc(-c2ccc(-c3ccc(C(=O)N4CCc5cc6c(cc54)C4(CCN(C)CC4)CO6)cc3)c(C)c2)no1`, for which the Potency entry was “inactive”.
As for `Cc1c(C(=O)Nc2cccc(C(F)(F)F)c2)cc(-c2ccccc2)n1CCCN1CCOCC1`, the Potency is 23.5 µM (active).
The same measure for `CC[C@@H](C(N)=O)N1CCCC1=O`: “inactive”; for `C[C@@H]1CC[C@H]2[C@@H](C)C(=O)O[C@@H]3O[C@@]4(C)CC[C@H]1[C@]32OO4`: “inactive”; for `O=S(=O)(CC1CS1)c1ccc(Oc2ccccc2)cc1` (configuration not stated): 26.4 µM (active).
The same measure for `CCc1c(C(=O)C(N)=O)c2c(OCC(=O)O)cccc2n1Cc1ccccc1`: “inactive”; for `CC(C)N(CCNC(=O)CN1CCCC1=O)C(C)C`: “inactive”; for `C[C@@H]1O[C@@H](O[C@@H]2C=C3CC[C@@H]4[C@@H](CC[C@]5(C)[C@H](c6ccc(=O)oc6)CC[C@@]45O)[C@@]3(C)CC2)[C@H](O)[C@H](O)[C@H]1O`: 0.0526 µM (active).
As for `C=C[C@@H]1CN2CCC1C[C@@H]2[C@@H](O)c1ccnc2ccccc12` (some centres not stated), the figure is 20.9 µM (active); as for `C[C@@]12OC(=O)[C@]1([C@@H](O)[C@@H]1C=CCCC1)NC(=O)[C@H]2CCCl`, 0.0066 µM (active).
Take `CSCC[C@@H](NC(=O)[C@@H](Cc1ccccc1)NC(=O)CNC(=O)CNC(=O)[C@@H](N)Cc1ccc(O)cc1)C(=O)O`: the Potency result was “inactive”.
As for `CC(C)(C)[C@]1(O)C[C@@H]2OC(=O)C[C@@]23C(=O)O[C@@H]2OC(=O)[C@H](O)C213` (some centres not stated), the entry is “inactive”; as for `CC(=Cc1csc(C)n1)[C@@H]1C[C@H]2O[C@]2(C)CCC[C@H](C)[C@@H](O)[C@@H](C)C(=O)C(C)(C)[C@@H](O)CC(=O)O1`, “inactive”; as for `C[C@]12CC[C@@H]3[C@@H](CCC4=CC(=O)CC[C@@H]43)[C@@H]1CC[C@@H]2OC(=O)CCc1ccccc1`, “inactive”.
The same measure for `c1ccc2c(CN3CCNCC3)cccc2c1`: “inactive”.
As for `COc1cc([C@@H]2c3cc4c(cc3[C@@H](O)C3COC(=O)C32)OCO4)cc(OC)c1O` (some centres not stated), the figure is 0.0093 µM (active).
Regarding `COc1ccc2c(c1)CN(C)CC2c1ccc(Cl)c(Cl)c1` (configuration not stated), the Potency was 14.8 µM (active).
Turning to `CCC(=O)OC1CCC2C3CCC4=CC(=O)CC[C@@]4(C)C3CC[C@]12C` (some centres not stated), the Potency result was “inactive”.
Take `O=C1C=CC[C@@H]2[C@H]3CCCN4CCC[C@@H](CN12)[C@@H]34`: the Potency result was “inactive”.
As for `CCN(CC)C(=O)c1ccc(C2=CC3(CCNCC3)Oc3cccc(O)c32)cc1`, the entry is “inactive”; as for `O=c1cccc2n1CC1CNC[C@H]2C1`, 6.62 µM (active).
As to `COc1ccc(CC2NCCc3cc(OC)c(OC)cc32)cc1OC` (configuration not stated), the Potency result was “inactive”.
As for `CCCN1CCO[C@@H]2c3cc(O)ccc3OC[C@@H]21`, the entry is “inactive”; as for `Oc1ccc2c3c1O[C@H]1c4[nH]c5c(c4C[C@@]4(O)[C@@H](C2)N(CC2CC2)CC[C@]314)C[C@@]1(O)[C@H]2Cc3ccc(O)c4c3[C@@]1(CCN2CC1CC1)[C@H]5O4`, “inactive”.
Take `C[C@]12COC(=O)C[C@@H]1CC[C@@H]1[C@H]2CC[C@@]2(C)[C@H]1CC[C@]2(C)O`: the Potency result was “inactive”.
Take `CC1=NN=C(c2ccc(N)cc2)c2cc3c(cc2C1)OCO3`: the Potency entry was “inactive”.
